From PubChem BioAssay (EPA / NIEHS) come the findings set out here.

Activity calls are given as the source filed them. The calls were made as follows: active = hit-call score of the fitted dose curve at least 0.9, where 1 is the maximum; inactive = score below 0.9.

This test is described as follows: ATG_GRE_CIS: Attagene CIS-FACTORIAL HepG2 Assay for human Glucocorticoid Response Elements (GRE) (AID 2282947). As to conditions: HepG2 GRE cis-reporter, Attagene multiplex mRNA; actives raise or lower the signal. The procedure: ATG_CIS is a cell-based, multiplexed-readout assay that uses HepG2, a human liver cell line, with measurements taken at 24 hours after chemical dosing in a 24-well plate.ATG_GRE_CIS is one of 52 assay component(s) measured or calculated from the ATG_CIS assay. It is designed to make measurements of mRNA induction, a form of inducible reporter, as detected with fluorescence intensity signals by Reverse transcription polymerase chain reaction (RT-PCR) and Capillary electrophoresis technology.Data from the assay component ATG_GRE_CIS was analyzed into 1 assay endpoint. This assay endpoint, ATG_GRE_CIS, was analyzed with bidirectional fitting relative to DMSO as the negative control and baseline of activity. Using a type of inducible reporter, measures of mRNA for gain or loss-of-signal activity can be used to understand the reporter gene at the transcription factor-level as they relate to the gene NR3C1. Furthermore, this assay endpoint can be referred to as a primary readout, because this assay has produced multiple assay endpoints where this one serves a reporter gene function. To generalize the intended target to other relatable targets, this assay endpoint is annotated to the nuclear receptor intended target family, where the subfamily is steroidal.
Human liver HepG2 cells are transiently transfected with multiple reporter transcription units (MRTUs) in 6-well plates using FuGene 6 reagent (Roche; 3 ml FuGene/1 mg DNA). The MRTU constructs are regulated by a cis-regulating element (promoter). […] A major difference between the CIS and TRANS system is that in CIS activities of endogenous TFs are measured, whereas the TRANS assay evaluates changes in activities of exogenous, chimeric NR-Gal4 proteins. […] At the end of 24 hour incubation, total RNA was isolated using TriZol reagent (Invitrogen). The isolated RNA is then reverse-transcribed using oligo(dT) primer and Mo-MLV reverse transcriptase (Invitrogen) with DNAse I (Ambion) treatment for 30 min. The one-tenth of the produced cDNA was amplified by PCR using Taq DNA polymerase (Invitrogen) and two reporter sequence-specific primers. The PCR products were fluorescently labeled by primer extension with 6-arboxyfluorescein (6-FAM) 5'-labeled reporter sequence-specific primer (2 min at 95 C, 20 s at 68 C and 10 min at 72 C) and these products were digested with 5U of HpaI (New England Biolabs) for 2h at 37 C. The fragments were purified using Qiaquick PCR columns (Qiagen), analyzed on an ABI 3130xL genetic analyzer (Applied Biosystems) with peak positions identified by using a set of X-rhodamine (ROX)-labeled MapMarker1000 molecular weight standards (BioVentures). The raw capillary electrophoresis data was processed using Attagraph software (Attagene).
`CCCCS(=O)(=O)Cl`: the outcome was inactive.
Still for that read-out and setting: the same measure for `CC1(C)[C@H](C(=O)O[C@H](C#N)c2cccc(Oc3ccccc3)c2)[C@@H]1/C=C(\Cl)C(F)(F)F`: “inactive”.
The same measure, in the same setting: to `Brc1ccc(Oc2c(Br)cc(Br)cc2Br)c(Br)c1` belongs “inactive”; to `CC(C)[N+](=O)[O-]`, “inactive”.
The same measure, in the same setting: to `C=CCOC(N)=O` belongs “inactive”; to `Cc1cc(Cl)ccc1N`, “inactive”; to `Cc1cccc(N=Nc2ccc(N(C)C)cc2)c1`, “inactive”.
With `O=C1c2ccccc2C(=O)C1C(=O)C(c1ccccc1)c1ccc(Cl)cc1` (stereo not given), the result was inactive.
On the same count and under the same terms, the same measure for `Cl[C@H]1OCCO[C@@H]1Cl`: “inactive”; for `O=[N+]([O-])c1ccccc1O`: “inactive”.
Same read-out and setting: to `O=S1(=O)OC(c2cc(Br)c(O)c(Br)c2)(c2cc(Br)c(O)c(Br)c2)c2ccccc21` belongs “inactive”.
With `C[C@H]1C(=O)O[C@@H]2CCN3CC=C(COC(=O)[C@](C)(O)[C@]1(C)O)[C@H]23`, the compound was called inactive.
The same measure, in the same setting: the same measure for `COc1ccc(N)cc1`: “inactive”; for `OC(Cc1ccccc1Cl)(Cn1cncn1)C1(Cl)CC1` (stereo not given): “inactive”; for `CCOC(=O)CCN(SN(C)C(=O)Oc1cccc2c1OC(C)(C)C2)C(C)C`: “inactive”.
The same measure, in the same setting: to `CCCCN(CCCC)C(=S)[S-].CCCCN(CCCC)C(=S)[S-].[Ni+2]` belongs “inactive”; to `Brc1ccc(Br)cc1`, “inactive”.
The same measure, in the same setting: to `N#Cc1ccc(Cl)cc1` belongs “inactive”; to `CN(C)[C@@H]1C(=O)C(C(N)=O)=C(O)[C@@]2(O)C(=O)C3=C(O)c4c(O)ccc(Cl)c4[C@@](C)(O)[C@H]3C[C@@H]12`, “inactive”.
Usually AC50 stands for the concentration at which the activity in the assay is half-maximal. For `Cc1cc(C(C)(C)c2ccc(O)c(C)c2)ccc1O`, the concentration at half-maximal activity (AC50) is 79.5 µM (active).
Take `Cc1cc(-c2cc(C)c(N)c(C)c2)cc(C)c1N`: the result was inactive.
On the same count and under the same terms, to `O=NN1CCCCCC1` belongs “inactive”.
For the compound `Cc1ccc2nc3sc(=O)sc3nc2c1`, the AC50 was 41.1 µM (active).
Consider `CCOCn1c(-c2ccc(Cl)cc2)c(C#N)c(Br)c1C(F)(F)F`, for which the half-maximal activity concentration (AC50) is 38.1 µM (active).
Turning to `C=CC(=O)OCC(COC(=O)C=C)(COC(=O)C=C)COC(=O)C=C`, the compound was classed as inactive.
Regarding `O=c1[nH]c2ccccc2n1C1CCN(CCCC(c2ccc(F)cc2)c2ccc(F)cc2)CC1`, the call was inactive.
Regarding `O=C(Cl)OCCOCCOC(=O)Cl`, the result was inactive.
Still for that read-out and setting: to `OC[P+](CO)(CO)CO` belongs “inactive”.
For the compound `CCCCCCCCCCCCCCC(Br)C(=O)O` (stereo not given), the AC50 is 159 µM (active).
`OC(Cc1ccccc1Cl)(Cn1[nH]cnc1=S)C1(Cl)CC1` (stereo not given): the call was inactive.
In the case of `CCC[CH2][Sn]([Cl])([Cl])[CH2]CCC`, the compound was classed as inactive.
The same measure, in the same setting: the same measure for `CC(c1ccccc1)(c1ccc(O)cc1)c1ccc(O)cc1`: “inactive”; for `[F][Sn]([c]1ccccc1)([c]1ccccc1)[c]1ccccc1`: “inactive”; for `CCCCCCCCCCCCOS(=O)(=O)O`: “inactive”.
The same measure, in the same setting: to `CN(C)CCN(C)C` belongs “inactive”; to `COC(=O)c1cc(Oc2ccc(Cl)cc2Cl)ccc1[N+](=O)[O-]`, “inactive”; to `CCCCOP(=O)(CCCC)OCCCC`, “inactive”.
On to `C#CCOC(=O)/C=C(C)/C=C/CC(C)CCCC(C)C` (stereo not given), for which the compound was called inactive.
Same read-out and setting: the same measure for `C[N+](C)(C)Cc1ccccc1`: “inactive”; for `CCCCCCCCCCBr`: “inactive”.
